This passage reports inhibition results from PubChem BioAssay AID777 (Sanford-Burnham Center for Chemical Genomics, 2007).

The structures appear in SMILES notation. Screen size: about 96,000 compounds; about 19,000 (20%) were called active.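 Rule for the calls: active = blocking of liver enzyme CYP2C9 beyond about 50% at 5 µM (limit read from the data); inactive = the rest.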 These entries were drawn from the full list.

The target of the assay is Cytochrome P450 2C9 (Homo sapiens) (UniProt P11712). Kind of assay: blockers of cytochrome P450 2C9 activity – biochemical, luminescence, ADME assay, primary screen (AID 777). To be noted: CYP2C9 Supersomes, luciferin-H conversion, at 5 µM, stronger effect = higher value.
Cytochrome P450 2C9 (Homo sapiens), sequence (P11712 whole entry, looked up): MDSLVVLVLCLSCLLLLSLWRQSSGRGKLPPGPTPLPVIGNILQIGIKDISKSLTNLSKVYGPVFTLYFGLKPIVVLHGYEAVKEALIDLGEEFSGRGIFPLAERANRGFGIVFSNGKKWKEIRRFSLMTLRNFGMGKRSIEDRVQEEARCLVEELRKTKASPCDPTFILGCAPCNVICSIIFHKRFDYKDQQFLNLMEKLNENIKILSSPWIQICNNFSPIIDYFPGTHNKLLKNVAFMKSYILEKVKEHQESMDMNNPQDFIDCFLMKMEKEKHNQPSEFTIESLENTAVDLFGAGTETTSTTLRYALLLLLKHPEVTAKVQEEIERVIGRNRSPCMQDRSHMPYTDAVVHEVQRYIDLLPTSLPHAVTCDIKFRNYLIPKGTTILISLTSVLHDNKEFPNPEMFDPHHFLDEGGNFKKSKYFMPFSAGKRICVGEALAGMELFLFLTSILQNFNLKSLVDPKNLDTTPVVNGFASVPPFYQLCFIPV
On to `C1=C(N2CCOCC2)/C(=C/c2nc3ccccc3[nH]2)CC1`, for which the inhibition was 11.9% (inactive). As for `Cc1cc(C)nc(N2CCN(c3ncnc4c3oc3ccccc34)CC2)n1`, the inhibition is -20.3% (inactive). Turning to `COc1ccc(C)cc1S(=O)(=O)NCCc1ccccc1`, the inhibition was 75.9% (active). Take `O=C(NC1CCCCC1)n1c(=O)oc2cc(S(=O)(=O)N3CCCCC3)ccc21`: the inhibition was -56.7% (inactive).

In the case of `Cc1cc(=O)oc2cc(OCC3CC(c4ccccc4Cl)=NO3)ccc12` (stereo not drawn), the inhibition is 65.7% (active).

In the case of `CCS(=O)(=O)NCCc1ccc(OC)c(OC)c1`, the inhibition was 0.1% (inactive). To `CCOC(=O)c1[nH]c(C)c(C(=O)OCC(=O)N2c3ccccc3CC2C)c1C` (stereo not drawn) belongs 10.7% (inactive).

`Cc1ccc2[nH]c(=O)c(COC(=O)c3ccccn3)cc2c1`: the inhibition was 8.6% (inactive). To `CCCCCCc1cc2cc(-c3nnc(-c4ccccc4)o3)c(=O)oc2cc1O` belongs 90.8% (active). In the case of `Cc1cc([N+](=O)[O-])c(N2CCC[C@@H]2C(=O)O)c([N+](=O)[O-])c1`, the inhibition was 5.1% (inactive). To `CC(C)C(=O)Nc1nnc(Sc2ccc(N(C)C)cc2)s1` belongs -3.9% (inactive); to `CN(C)S(=O)(=O)c1ccc(N2CCCC2)c(C(=O)NCc2ccccc2)c1`, 59.9% (active); to `CCN(CC(=O)NCc1cccs1)c1nnnn1-c1ccccc1`, -1.7% (inactive). On to `C=CCNc1nnc(SCC(=O)N2CCCCC2)c2ccccc12`, for which the inhibition was -25.8% (inactive). To `COc1ccc(Cl)cc1S(=O)(=O)Nc1cccc(C(=O)O)c1` belongs 14.1% (inactive); to `O=C(Cn1cc(/C=N/NC(=O)c2cccc(C(F)(F)F)c2)c2ccccc21)Nc1ccc(F)cc1`, 23.8% (inactive).

Consider `Cc1ccc(S/C(=N\S(=O)(=O)c2ccc(Cl)cc2)c2ccccc2)cc1`, for which the inhibition was 48.7% (inactive). To `CCOC(=O)N1CCN(C(=O)COc2ccc(Br)cc2)CC1` belongs -4.3% (inactive); to `CCc1cc(Br)ccc1NC(=O)C1CCCO1` (stereo not drawn), -2.1% (inactive). For `Nc1c(C(=O)NCc2ccccc2)sc2nc3c(cc12)C(=O)CCC3`, the inhibition was 6% (inactive). As to `CC(C)Nc1ncnc2c1nnn2Cc1ccccc1`, the inhibition is -0.4% (inactive). For `CCOc1ccc(N=C2SC(C(=O)O)CC(=O)N2C)cc1` (stereo not drawn) the value was -4.3% (inactive); for `O=C(CC(Cc1ccccc1)C(=O)O)NCCc1ccc2c(c1)OCO2` (stereo not drawn), 75.5% (active); for `Cc1cc(Cl)c(S(=O)(=O)NCc2cccnc2)cc1OCC(N)=O`, -9.2% (inactive).

As for `O=C(N/N=C/c1ccc(O)c(O)c1)C1c2ccccc2Oc2ccccc21`, the inhibition is 55.2% (active). Take `Cc1ccc2cc(CCNC(=O)c3ccc4c(c3)OCO4)c(=O)[nH]c2c1`: the inhibition is 31.9% (inactive).

In the case of `CC(=O)N1CCN(C(=O)c2cccc(S(=O)(=O)Nc3ccc(C)cc3)c2)CC1`, the inhibition was 0.3% (inactive). Turning to `CCOC(=O)Cc1csc(NC(=O)CSc2nc(C)cc(=O)[nH]2)n1`, the inhibition was 23.2% (inactive).
